Reference: PubChem BioAssay (Tox21)
Inconclusive results are not listed. Activity calls are given as the source filed them. Unless noted, calls come from the whole dose curve; as a rule, active = well fitted curve in the direction sought with a large enough effect in the repeat runs; inconclusive = weak or mixed curves; inactive = no such curve, though single readings can be large; an effect the other way counts as inactive or inconclusive.

Assays:
[1] = qHTS assay to identify small molecule agonists or antagonists of the thyroid stimulating hormone receptor (TSHR) signaling pathway - wild type cell line counter screen (AID 1259384; calls by dose curve)
Outline: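 Wild-type Hek293 cells, 800/well, 18 h at 37C, then compound with Ro20-1724 for 30 min RT. cAMP by HTRF (cAMP-d2/anti-cAMP cryptate), 1 h RT, fluorescence read. 15 concentrations, triplicates.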

[2] = target: Thyrotropin receptor (Homo sapiens) (UniProt P16473); test: qHTS assay to identify small molecule antagonists of the thyroid stimulating hormone receptor (TSHR) signaling pathway (AID 1259385; calls by dose curve; note: nearly all actives have a fitted effect of over 20% in size)
Sequence of Thyrotropin receptor (Homo sapiens) (P16473 whole entry, looked up): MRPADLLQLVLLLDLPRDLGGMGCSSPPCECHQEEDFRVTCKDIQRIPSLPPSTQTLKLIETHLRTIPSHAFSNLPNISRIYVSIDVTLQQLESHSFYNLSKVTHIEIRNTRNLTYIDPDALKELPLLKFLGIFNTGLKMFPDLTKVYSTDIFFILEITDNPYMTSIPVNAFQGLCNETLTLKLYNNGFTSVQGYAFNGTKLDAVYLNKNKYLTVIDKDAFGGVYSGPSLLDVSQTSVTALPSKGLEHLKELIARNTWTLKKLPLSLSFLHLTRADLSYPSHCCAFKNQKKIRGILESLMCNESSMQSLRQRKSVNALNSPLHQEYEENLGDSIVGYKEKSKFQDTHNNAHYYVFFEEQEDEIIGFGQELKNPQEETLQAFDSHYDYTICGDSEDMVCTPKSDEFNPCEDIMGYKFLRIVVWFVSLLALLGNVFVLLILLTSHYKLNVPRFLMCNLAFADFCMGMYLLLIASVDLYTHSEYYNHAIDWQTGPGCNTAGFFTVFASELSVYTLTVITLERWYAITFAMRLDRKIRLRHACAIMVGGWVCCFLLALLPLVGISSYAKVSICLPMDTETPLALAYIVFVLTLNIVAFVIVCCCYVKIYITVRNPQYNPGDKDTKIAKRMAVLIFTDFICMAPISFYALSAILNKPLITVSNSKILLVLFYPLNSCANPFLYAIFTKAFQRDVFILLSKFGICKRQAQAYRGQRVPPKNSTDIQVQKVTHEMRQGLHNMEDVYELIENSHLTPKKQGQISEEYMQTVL
Outline: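 TSHR-HEK293 cells (800/well) plated 18 h, then compounds with Ro20-1724 and TSH at 1.5 ng/mL final, 30 min at room temperature. cAMP quantified by HTRF (cAMP-d2/anti-cAMP-cryptate, 1 h); 15 concentrations in triplicate.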

[3] = qHTS assay to identify small molecule agonists of the estrogen receptor alpha (ER-alpha) signaling pathway in the presence of an antagonist - cell viability counter screen (AID 1259386);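 note: series mostly up to about 92 µM; cells exposed to compounds for 22 h at 37 °C before the viability read; nearly all actives have a fitted effect of over 30% in size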
Outline: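 ICI-182,780 at 10.0nM final accompanies the compound titration (15 concentrations, 22hr, 37C) on VM7Luc4E2 cells. The CellTiter-Fluor fluorescence readout runs in the same wells as the luciferase assay.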

[4] = target: Progesterone receptor (Homo sapiens) (UniProt P06401); test: qHTS assay to identify small molecule agonists of the progesterone receptor (PR) signaling pathway (AID 1346784; calls by dose curve; note: nearly all actives have a fitted effect of over 30% in size)
Sequence of Progesterone receptor (Homo sapiens) (P06401 whole entry, looked up): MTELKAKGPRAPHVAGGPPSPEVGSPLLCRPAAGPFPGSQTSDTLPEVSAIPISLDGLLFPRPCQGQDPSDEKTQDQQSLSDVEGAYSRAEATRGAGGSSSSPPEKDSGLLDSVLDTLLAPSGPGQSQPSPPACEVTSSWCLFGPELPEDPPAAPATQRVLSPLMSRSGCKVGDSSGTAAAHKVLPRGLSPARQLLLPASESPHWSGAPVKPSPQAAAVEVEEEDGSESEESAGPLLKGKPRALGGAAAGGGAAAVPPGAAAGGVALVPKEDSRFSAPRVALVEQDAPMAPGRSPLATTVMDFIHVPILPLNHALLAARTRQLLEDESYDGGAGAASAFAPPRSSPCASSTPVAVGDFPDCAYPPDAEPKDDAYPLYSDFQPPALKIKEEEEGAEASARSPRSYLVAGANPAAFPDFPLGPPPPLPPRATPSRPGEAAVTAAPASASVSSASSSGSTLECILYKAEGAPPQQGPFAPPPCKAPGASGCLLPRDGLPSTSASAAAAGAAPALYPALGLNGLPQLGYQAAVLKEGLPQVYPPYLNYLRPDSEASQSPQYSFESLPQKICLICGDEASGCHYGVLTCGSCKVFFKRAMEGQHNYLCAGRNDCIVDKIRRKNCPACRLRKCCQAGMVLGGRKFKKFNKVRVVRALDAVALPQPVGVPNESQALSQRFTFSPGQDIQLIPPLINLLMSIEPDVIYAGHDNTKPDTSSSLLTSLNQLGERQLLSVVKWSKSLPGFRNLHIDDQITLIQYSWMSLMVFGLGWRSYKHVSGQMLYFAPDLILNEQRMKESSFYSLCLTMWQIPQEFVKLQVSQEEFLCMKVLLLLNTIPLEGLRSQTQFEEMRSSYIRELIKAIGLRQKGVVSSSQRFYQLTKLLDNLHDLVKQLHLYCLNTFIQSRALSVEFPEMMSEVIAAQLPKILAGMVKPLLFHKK
Outline: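 HEK 293T PR-UAS-bla reporter cells, 2% charcoal-stripped FBS; 6 hr settle at 37C/5% CO2, compound (DMSO) 16 hr, LiveBLAzer B/G FRET substrate 2 hr RT, fluorescence intensity read.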

[5] = target: Progesterone receptor (Homo sapiens) (UniProt P06401); test: qHTS assay to identify small molecule antagonists of the progesterone receptor (PR) signaling pathway (AID 1346795; active = well fitted inhibition curve with a large enough effect in the signal ratio in the repeat runs, not every such curve was filed as active; the % refers to the signal ratio)
Outline: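 Beta-lactamase reporter, HEK293T PR-UAS-bla line; 2% charcoal-stripped FBS; 6 hr pre-incubation, 37C/5% CO2. Compound + R5020 1 nM final, 16 hr. LiveBLAzer B/G FRET substrate, 2 hr RT; fluorescence intensity read.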

[6] = qHTS assay to identify small molecule antagonists of the progesterone receptor (PR) signaling pathway - cell viability counter screen (AID 1346798); note: series mostly up to about 92 µM; nearly all actives have a fitted effect of over 50% in size
Outline: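 Luminescence readout (CellTiter-Glo, 30 min, RT) of viability in PR-UAS-bla HEK293T cells exposed to compound and R5020 agonist for 16 hr at 37C, 5% CO2; run in the same wells as the beta-lactamase reporter read.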

[7] = qHTS assay to identify small molecule agonists of the progesterone receptor (PR) signaling pathway - cell viability counter screen (AID 1346799; calls by dose curve; note: nearly all actives have a fitted effect of over 45% in size)
Outline: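 HEK293T PR-UAS-bla, 3,000 cells/well, 2% charcoal-stripped FBS; 6 h settle, compound 16 h at 37C/5% CO2; LiveBLAzer 2 h RT, then CellTiter-Glo 30 min RT, luminescence read.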

[8] = qHTS assay to identify small molecule antagonists of the TGF-beta/Smad signaling pathway - cell viability counter screen (AID 1346824); note: nearly all actives have a fitted effect of over 50% in size
Outline: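 SBE-bla HEK 293T cells, incubated overnight, then compound plus 0.25 ng/mL TGF-beta1 (stock added) for 5 hr at 37 C. Viability was read in the same wells by CellTiter-Glo luminescence after 30 min at room temperature.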

[9] = qHTS assay to identify small molecule agonists of the TGF-beta/Smad signaling pathway - cell viability counter screen (AID 1346829); note: top concentration of the series differs between compounds; nearly all actives have a fitted effect of over 45% in size
Outline: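 Cytotoxicity counter screen: CellTiter-Glo luminescence (30 min, room temperature) measured in the SBE-bla HEK 293T reporter wells after 5 hr compound treatment at 37 C and the 2 hr substrate step.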

[10] = qHTS assay to identify small molecule agonists of the TGF-beta/Smad signaling pathway (AID 1346859; active = well fitted activation curve with a large enough effect in the signal ratio in the repeat runs, not every such curve was filed as active; the % refers to the signal ratio; note: series mostly up to about 77 µM)
Outline: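 Read-out: fluorescence at 460 and 530 nm (405 nm excitation) after a 2 hr room-temperature incubation with beta-lactamase FRET substrate. SBE-bla HEK 293T cells had been treated with test compounds for 5 hr at 37 C.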

[11] = target: Thyrotropin-releasing hormone receptor (Homo sapiens) (UniProt P34981); test: qHTS assay to identify small molecule antagonists of the thyrotropin-releasing hormone receptor (TRHR) signaling pathway (AID 1346877; active = well fitted inhibition curve with a large enough effect in the repeat runs, not every such curve was filed as active; note: series mostly up to about 51 µM)
Sequence of Thyrotropin-releasing hormone receptor (Homo sapiens) (P34981 whole entry, looked up): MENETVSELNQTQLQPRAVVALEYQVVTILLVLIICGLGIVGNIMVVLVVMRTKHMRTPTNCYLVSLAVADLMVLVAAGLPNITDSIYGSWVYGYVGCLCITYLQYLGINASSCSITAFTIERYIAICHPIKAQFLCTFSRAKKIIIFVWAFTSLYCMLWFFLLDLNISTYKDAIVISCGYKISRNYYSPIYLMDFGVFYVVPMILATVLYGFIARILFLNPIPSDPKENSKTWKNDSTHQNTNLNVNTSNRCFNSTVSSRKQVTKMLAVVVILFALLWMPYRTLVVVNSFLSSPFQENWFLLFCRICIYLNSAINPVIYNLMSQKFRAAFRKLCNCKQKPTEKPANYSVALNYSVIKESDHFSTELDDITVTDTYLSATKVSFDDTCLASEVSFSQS
Outline: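 Screening used HEK293 cells engineered with TRHR, with a brief 5 min room-temperature compound exposure preceding addition of TRH to 1 nM. The read-out was kinetic calcium-dye fluorescence, concentration-response from 15 doses in triplicate.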

[12] = target: Thyrotropin-releasing hormone receptor (Homo sapiens) (UniProt P34981); test: qHTS assay to identify small molecule agonists of the thyrotropin-releasing hormone receptor (TRHR) signaling pathway (AID 1346891; calls by dose curve;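 note: HEK293 cells expressing TRHR with calcium dye readout; series mostly up to about 58 µM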)
Outline: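 HEK293/TRHR cells, 1500 per well, 18 h 37 °C; Ca dye 2 h 37 °C; pin-tool compound addition (agonist mode); kinetic fluorescence 3 min, 1 s reads; 15 concentrations, triplicate.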

[13] = Human pregnane X receptor (PXR) small molecule agonists, qHTS cell viability counter screen (AID 1346977); note: nearly all actives have a fitted effect of over 50% in size
Outline: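 Fluorescence read-out (CellTiter-Fluor) of viability in PXR-Luc HepG2 cells, multiplexed with the luciferase agonist read. Compounds in DMSO added after 5hr plating; 24hr total exposure at 37C, 5% CO2.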

[14] = Caspase-3/7 induction in HepG2 cells by small molecules, qHTS assay (AID 1346978); note: nearly all actives have a fitted effect of over 15% in size
Outline: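 Wild-type HepG2 cells, 2,000/well, settled 5 hr at 37 C and 5% CO2, then compound-treated for 17 hr; caspase-3/7 activity read by luminescent Caspase-Glo 3/7 after 30 min at room temperature.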

[15] = Caspase-3/7 induction in CHO-K1 cells by small molecules, qHTS cell viability counter screen (AID 1346979); note: nearly all actives have a fitted effect of over 35% in size
Outline: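 CHO-K1 wt, 1,500 cells/well; 5hr pre-incubation 37C/5% CO2; compound pin transfer (DMSO); 16hr exposure; CellTiter-Fluor added, 1hr, fluorescence read.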

[16] = Caspase-3/7 induction in CHO-K1 cells by small molecules, qHTS assay (AID 1346980); note: nearly all actives have a fitted effect of over 15% in size
Outline: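 Wild-type CHO-K1 cells exposed to compounds for 17hr at 37 C, 5% CO2. Caspase-3/7 activity then measured by Caspase-Glo 3/7 luminescence after 30min at room temperature.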

[17] = Caspase-3/7 induction in HepG2 cells by small molecules, qHTS cell viability counter screen (AID 1346981); note: series mostly up to about 92 µM; nearly all actives have a fitted effect of over 30% in size
Outline: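 Multiplexed with the caspase-3/7 assay: HepG2 cells, 16 hr compound treatment, CellTiter-Fluor viability detection by fluorescence.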

[18] = target: Estrogen receptor (Homo sapiens) (UniProt P03372); test: qHTS assay to identify small molecule agonists of the estrogen receptor alpha (ER-alpha) signaling pathway in the presence of an antagonist (AID 1259383; calls by dose curve; note: top concentration of the series differs between compounds; nearly all actives have a fitted effect of over 15% in size)
Sequence of Estrogen receptor (Homo sapiens) (P03372 whole entry, looked up): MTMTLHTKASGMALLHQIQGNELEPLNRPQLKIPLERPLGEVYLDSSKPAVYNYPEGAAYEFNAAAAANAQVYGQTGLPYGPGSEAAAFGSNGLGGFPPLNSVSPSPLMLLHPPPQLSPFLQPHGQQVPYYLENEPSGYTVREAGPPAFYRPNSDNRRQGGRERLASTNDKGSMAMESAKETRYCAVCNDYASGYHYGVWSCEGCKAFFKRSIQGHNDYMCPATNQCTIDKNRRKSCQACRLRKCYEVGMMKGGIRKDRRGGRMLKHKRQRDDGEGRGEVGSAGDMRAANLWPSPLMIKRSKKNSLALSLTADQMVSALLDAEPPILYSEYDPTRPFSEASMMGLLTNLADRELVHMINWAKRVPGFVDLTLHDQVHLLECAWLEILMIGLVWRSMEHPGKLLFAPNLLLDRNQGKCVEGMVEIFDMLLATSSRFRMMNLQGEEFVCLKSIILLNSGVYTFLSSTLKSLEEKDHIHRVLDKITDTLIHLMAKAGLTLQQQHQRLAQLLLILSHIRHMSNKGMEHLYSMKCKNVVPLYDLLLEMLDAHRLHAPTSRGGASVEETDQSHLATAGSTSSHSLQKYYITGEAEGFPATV
Outline: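 Using VM7Luc4E2 cells seeded 24hr before treatment, antagonist ICI-182,780 (10.0nM final) was added, followed by compounds at 15 concentrations. Plates incubated 22hr; ONE-Glo luminescence quantified reporter activity.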

Measured: Potency

CC(C)NC(=O)c1ccc(C=O)cc1
not listed: [18]
inactive: all other assays above

O/N=C/C=N/O
not listed: [2] | [18]
inactive: all other assays above

Cc1c(N)cccc1Cl
not listed: [4] | [5]
inactive: all other assays above

CCCCOC(=O)C(C)O (stereo not given)
not listed: [2] | [5] | [6]
inactive: all other assays above

CC1=NN(c2ccc(S(=O)(=O)O)cc2)C(=O)C1
not listed: [2] | [6] | [9] | [18]
inactive: all other assays above

COC(=O)CCCCC(CCSS/C(CCO)=C(\C)N(C=O)Cc1cnc(C)nc1N)SC(C)=O (stereo not given)
not listed: [1] | [8] | [13] | [15]
inactive: all other assays above

O=C(O)CCCCCC(=O)O
not listed: [1] | [2]
inactive: all other assays above

C=C(C)[C@@H]1CC=C(C)CC1
not listed: [1] | [2] | [3] | [11] | [12]
inactive: all other assays above

C=C(C)[C@@H]1CC=C(C)C(=O)C1
not listed: [1] | [8] | [10] | [11] | [12] | [18]
inactive: all other assays above

CC(C)CCOC(=O)c1ccccc1
not listed: [1] | [8] | [18]
inactive: all other assays above

CCC[C@@H]1C[C@@H](C(=O)N[C@@H]([C@H]2O[C@H](SC)[C@H](O)[C@@H](O)[C@H]2O)[C@@H](C)O)N(C)C1
not listed: [1] | [4] | [5] | [7] | [9]
inactive: all other assays above

Cn1c(=O)c2c(ncn2CCO)n(C)c1=O
not listed: [18]
inactive: all other assays above

CC1(C)Oc2ccc(C#N)cc2[C@@H](N2CCCC2=O)[C@@H]1O
not listed: [11] | [12]
inactive: all other assays above

CC1=C(C(=O)O)N2C(=O)[C@@H](NC(=O)[C@H](N)C3=CCC=CC3)[C@H]2SC1
not listed: [2] | [5] | [11] | [12]
inactive: all other assays above

[O-][n+]1cccc(/C(Cl)=N/OC[C@@H](O)CN2CCCCC2)c1
not listed: [1] | [2]
inactive: all other assays above

Cc1ccc(C(=O)O)cc1[N+](=O)[O-]
not listed: [1] | [6]
inactive: all other assays above
